Consider 40 sequences from PMC9838217, “Structure of SALL4 zinc finger domain reveals link between AT-rich DNA binding and Okihiro syndrome”.

For the test, the target named is T1, SALL4 ZFC4 WT (HT-SELEX) (Mus musculus, UniProt Q8BX22 870-940).
T1 sequence: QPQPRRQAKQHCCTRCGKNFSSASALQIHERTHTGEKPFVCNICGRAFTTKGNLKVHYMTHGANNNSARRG
The test can be described thus: HT-SELEX; high values mean tight binding. Particulars: protein: recombinant; vector His6-GST; dsDNA, one strand shown. The essentials: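 For each canonical k-mer, binding signal is the read fraction as fold change versus the initial random library. Data came from up to 6 triplicate cycles in which purified recombinant mouse SALL4 zinc finger cluster 4 (residues 870–940, 1 µg) was incubated 10 min at room temperature with library DNA (1.5 µg first cycle, 200 ng later) in 100 µl of 10 mM Tris–HCl pH 7.5, 50 mM NaCl, poly(dI-dC), DTT, followed by Ni2+ bead capture, PCR amplification, MiSeq sequencing and a 6-mer scan.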
In the case of ATTTTG, the binding signal came to 1.66 ± 0.083 fold-change vs cycle 0.
In the case of GACGGA it was 0.372 ± 0.0168 fold-change vs cycle 0; in that of ATATTG, 2.19 ± 0.214 fold-change vs cycle 0.
The value for TAAGTA was 2.21 ± 0.113 fold-change vs cycle 0; that for CCTGAG was 0.502 ± 0.0217 fold-change vs cycle 0; that for AAAGAC was 1.11 ± 0.0498 fold-change vs cycle 0.
As to ACTACT, the binding signal came to 1.38 ± 0.0657 fold-change vs cycle 0.
The value for ACATAC was 1.3 ± 0.0628 fold-change vs cycle 0; that for AACCTT was 1.35 ± 0.0624 fold-change vs cycle 0; that for CAACCC was 0.417 ± 0.0301 fold-change vs cycle 0.
Regarding AAAGCG, the binding signal was determined as 0.393 ± 0.0227 fold-change vs cycle 0.
In the case of AAATAT it was 5.57 ± 0.542 fold-change vs cycle 0.
In the case of ATGAAT it was 3.02 ± 0.199 fold-change vs cycle 0; in that of AAACGG, 0.53 ± 0.0454 fold-change vs cycle 0.
In the case of AACGCA it was 0.504 ± 0.0712 fold-change vs cycle 0; in that of AATGCA, 1.12 ± 0.0474 fold-change vs cycle 0; in that of AGGTGC, 0.324 ± 0.00829 fold-change vs cycle 0.
For the sequence AGGGAC, the binding signal was 0.483 ± 0.0313 fold-change vs cycle 0.
In the case of TGATAA it was 2.35 ± 0.175 fold-change vs cycle 0; in that of AGACAA, 1.15 ± 0.0323 fold-change vs cycle 0.
The value for AGTCAT was 1.45 ± 0.0471 fold-change vs cycle 0; that for CCCTTA was 0.943 ± 0.0612 fold-change vs cycle 0; that for TGGAAA was 1.28 ± 0.069 fold-change vs cycle 0.
In the case of GGTTGA it was 0.753 ± 0.0201 fold-change vs cycle 0; in that of CGTTTA, 1.06 ± 0.0285 fold-change vs cycle 0; in that of ATCATG, 1.38 ± 0.03 fold-change vs cycle 0.
For the sequence AGGGAT, the binding signal was found to be 0.9983 ± 0.00779 fold-change vs cycle 0.
Turning to CCTTAG, the binding signal worked out at 0.925 ± 0.0277 fold-change vs cycle 0.
In the case of CCCATA it was 0.844 ± 0.0635 fold-change vs cycle 0.
In the case of GTCTAA it was 1.16 ± 0.029 fold-change vs cycle 0; in that of TACCGA, 0.689 ± 0.0125 fold-change vs cycle 0.
For the sequence AAGCAA, the binding signal was 1.18 ± 0.0487 fold-change vs cycle 0.
The value for ATTCTA was 2.06 ± 0.0756 fold-change vs cycle 0; that for ATTTTC was 1.99 ± 0.115 fold-change vs cycle 0.
In the case of CATTAC it was 1.43 ± 0.0799 fold-change vs cycle 0; in that of AAATTC, 1.76 ± 0.142 fold-change vs cycle 0.
For AAATTG, the binding signal was 1.6 ± 0.125 fold-change vs cycle 0.
As for GAGCTC, the binding signal worked out at 0.338 ± 0.0166 fold-change vs cycle 0.
In the case of ATAAAC it was 2.24 ± 0.173 fold-change vs cycle 0.
CAGACG: the binding signal amounted to 0.352 ± 0.0274 fold-change vs cycle 0.
